The list is not random: actives were taken first. Their share in the collection is about 19%.
Pf growth 48h – inhibits P. falciparum growth in the first generation, 48 h; P. falciparum luciferase growth in erythrocytes, 48 h; Potency, µM (highest dose often 28.7 µM), hits mostly inhibitors; 310,000 compounds, 5.9% hits; AID 504832
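Cell-based growth assay: transgenic P. falciparum expressing firefly luciferase, cultured in red cells within RPMI 1640 containing 0.5% w/v Albumax, 24 mM bicarbonate and gentamycin. A drop in luciferase activity indicates inhibition.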
CHX counter – counter-screen for Shiga toxin inhibitors: cycloheximide protein synthesis inhibition | cell reporter, cycloheximide protein synthesis inhibition counterscreen | max response, % | 300,000 compounds, 12% hits | AID 2314; in the data active = max response mostly above about 13%, no sharp cut-off; inactive = mostly below about 14%; note: read at 38.3 µM for the half of the compounds with a filed dose
Pf growth 96h – inhibits malaria parasite growth, 96 h. P. falciparum luciferase reporter growth, 96 h. Potency, µM (series often up to 28.7 µM), actives largely listed as inhibitors. 320,000 compounds, 6.9% hits. AID 504834
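P. falciparum expressing integrated firefly luciferase, in erythrocytes at 2% hematocrit, 0.05% parasitemia, incubated with compounds 96 h at 37 C, 5% CO2. Growth inhibition read as loss of luminescence; two-generation exposure targets delayed-death apicoplast inhibitors.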
Shiga inhibitor – blocks Shiga toxin action in Vero cells; Vero cells, Shiga toxin protein synthesis inhibition reporter; inhibition, % at 38.7 µM; 290,000 compounds, 9.2% hits; in the data active = inhibition mostly above about 28%, no sharp cut-off; inactive = mostly below about 43%
SARS PLpro yeast – blocks SARS-CoV papain-like protease in a yeast assay. Potency, µM (doses to about 32.9 µM), usual class: activators. S. cerevisiae expressing SARS-CoV PLpro, growth rescue. 330,000 compounds, 0.19% hits; calls by dose curve; note: nearly all actives have a fitted effect of over 55% in size
AMA1 RON2 block – AMA1-RON2 (P. falciparum) interaction inhibition; AlphaScreen AMA1-biotinylated RON2 peptide binding; Potency, µM (titrated, usually from 58.2 µM), hits mostly inhibitors; 360,000 compounds, 0.2% hits; note: nearly all actives have a fitted effect of over 45% in size
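AMA1 (3D7) with his tag at 25 nM final met compounds first, then biotinylated RON2 peptide at 25 nM; detection used donor plus acceptor beads, 10 µg/mL apiece, read by AlphaScreen after 30 min at room temperature.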
A number is an active result; - = inactive; ? = inconclusive; . = not tested or not shown; [ ] = dose if it differs, or a comment. Unless noted, calls come from the whole dose curve; as a rule, active = well fitted curve in the direction sought with a large enough effect; inconclusive = small, poorly fitted or top-dose-only effect, or another doubt; inactive = no such curve, though single readings can be large; an effect the other way counts as inactive or inconclusive.

SMILES	Pf growth 48h	CHX counter	Pf growth 96h	Shiga inhibitor	SARS PLpro yeast	AMA1 RON2 block
O=C(NCCCN1CCCC1=O)c1cccc(S(=O)(=O)Nc2ccc(F)cc2)c1	?	.	13.1µM	.	-	-[11.6 µM]
CCCNc1nc(C)nc2c1cnn2CCc1ccccc1	.	19.3	-	-	-	-
COC(=O)C[C@@H]1CC[C@@H](NC(C)=O)[C@@H](CO)O1	.	.	.	.	.	-
O=C(Nc1cccc(O)c1)c1ccccc1	-	20.1	-	37.7	-	-
O=C(Nc1cc(=O)c2ccccc2o1)N1CCCCC1	4.65µM	-	5.22µM	-	-	-
Nc1c(C(=O)N2CCCC2)sc2nc(-c3ccccc3)ccc12	-	39	-	75	-	-
COc1ccc([N+](=O)[O-])cc1NCc1ccccc1	-	-	3.3µM	-	?	-
O=C(COc1ccc(Br)cc1)Nc1cc(S(=O)(=O)N2CCCCC2)ccc1N1CCCCC1	-	-	1.9µM	-	-	-
O=C(c1ccco1)c1coc2c1cc(O)c1ccccc12	?	32	?	100	-	-
CCOC(=O)c1cc2c(ccc3ccccc32)oc1=O	-	-	-	-	-	-
O=C(NC(=S)Nc1ccc(Cc2ccncc2)cc1)c1ccccc1Cl	-	-	-	-	-	-
COc1ccc(N=C2SC(C(=O)N3CCN(c4ccccc4)CC3)CC(=O)N2C)cc1 (stereo unspecified)	?	-	?	-	-	-
Cc1ccc(N2CCN(C(=O)NC3CCCCC3)CC2C)cc1 (stereo unspecified)	-	-	-	-	-	-
O=C(CC1SC(N2CCOCC2)=NC1=O)Nc1cccc(C(F)(F)F)c1 (stereo unspecified)	.	.	.	.	-	-[11.6 µM]
CCS(=O)(=O)N1CCN(c2ccnc3cc(Cl)ccc23)CC1	12µM	-	10µM	-	-	-
Cc1ccc2nc3c(cc2c1)c(NC(=O)C(C)(C)C)nn3CC(C)C	13µM	-	1µM	-	-	-
CCN1/C(=C/C=C/C=C/c2sc3ccccc3[n+]2CC)Sc2ccccc21	3µM	-	3.4µM	-	-	.
CC(=O)C1=C(O)C(=O)N(c2ccc(C)cc2)C1c1ccccn1 (stereo unspecified)	-	22	-	37	-	-
Cc1ccc2[nH]c3c(N4CCN(Cc5ccc6c(c5)OCO6)CC4)ncnc3c2c1	?	-	.	-	-	.
CSc1ncc(C(=O)Nc2ccccc2F)c(-c2ccccc2)n1	-	-	-	-	-	-
COc1ccc(CN2C(=O)c3ccccc3C2C(=O)NCCc2ccccc2)c(OC)c1 (stereo unspecified)	?	-	8.3µM	-	-	-
CCOC(=O)CNC(=O)Cn1cnc2c(oc3ccccc32)c1=O	-	34	-	-	-	-
O=C(NNC(=O)c1ccccc1O)c1ccc(Cl)cc1	-	32.9	-	47.9	-	-
CSc1ccc(CN2CCC2(C)C(=O)NC2CCN(Cc3ccccc3)CC2)cc1 (stereo unspecified)	.	.	.	.	.	-
COC(=O)/C(C#N)=C(/Nc1ccc(F)c(Cl)c1)C(F)(F)F	-	-	-	-	-	-
SMILES	Pf growth 48h	CHX counter	Pf growth 96h	Shiga inhibitor	SARS PLpro yeast	AMA1 RON2 block
COc1cc(C2Nc3cc(C)c(C)cc3NC3=C2C(=O)CC(C)(C)C3)ccc1OC(C)=O (stereo unspecified)	-	-	?	-	-	-
COc1ccc(NC(=O)CCC(=O)c2cccs2)cc1Cl	-	9.5	-	-	-	-
CC(=O)c1ccc(NC(=S)Nc2cccc3cnccc23)cc1	1.9µM	36	2.6µM	47	-	-
O=C(Nc1ccc(Nc2ccccc2)cc1)c1ccc(F)cc1	?	36	-	33	-	-
Cc1ccc2nc(C)cc(Nc3ccc4c(c3)OCCO4)c2c1	.	60	-	38	-	-
CCCCC(=O)Nc1ccnc(-c2cccnc2)n1	-	-	-	-	-	-
Cc1cc(=O)[nH]c(SCC(=O)Nc2cccc(S(=O)(=O)N3CCOCC3)c2)n1	-	.	?	.	-	-
C=CCN(CC=C)CC(=O)Nc1ccc(S(N)(=O)=O)cc1	-	-	?	-	-	-
C/C(CC(=O)Nc1cc(C)cc(C)c1)=N\NC(=O)c1ccccn1	-	37	-	43	-	-
O=C(NCC(=O)N(c1ccc2c(c1)OCCO2)C(C(=O)NC1CCCC1)c1ccco1)c1ccco1 (stereo unspecified)	?	-	0.83µM	-	-	-
Cc1cccc(OCC(=O)Nc2cc(S(=O)(=O)N3CCCCC3)ccc2N2CCN(C)CC2)c1	?	-	?	-	-	-
Cc1ncc(COP(=O)(O)O)c(CN)c1O	-	.	-	.	.	.
O=C(CC(=O)Nc1cccc(F)c1)Nc1cccc(F)c1	?	-	-	-	-	-
Cc1cccc(NC(=O)CNC(=O)CSc2nc(N)cc(N)n2)c1C	-	.	-	.	-	-
O=C(c1cc2ccccc2c(=O)o1)N1CCCCCC1	-	71.3	-	141.4	-	-
O=C(NCCS(=O)(=O)c1ccc(Br)cc1)c1ccc(Cl)cc1Cl	-	-	-	-	-	-
O=C(CC1C(=O)NCCN1Cc1ccoc1)NCCCn1ncc2ccccc21 (stereo unspecified)	-	-	-	-	-	-
O=C(COC(=O)c1cc2ccccc2cc1O)NC1CCCCC1	.	.	.	.	-	-
CC(C)(O)c1[nH]c2ccc(C(F)(F)F)cc2c1C(C)(C)O	-	7.9	-	-	-	-
CNC(=O)NC(=O)CSc1ccc(NC(C)=O)cc1	.	-	-	-	-	-
O=C(NC1=NCCS1)c1ccc(Cl)c(S(=O)(=O)N2CCCCCC2)c1	-	18	-	-	-	-
CC(C)(C)c1ccc(S(=O)(=O)N2CCCCC2)cc1	?	-	11.7µM	-	-	-[2.32 µM]
CC12CCC=CC1C(c1ccc3ccccc3c1)N(Cc1ccccc1)C2=O (stereo unspecified)	.	-	.	-	.	.
CCOC(=O)C1(CCOc2ccccc2)CCN(Cc2ccc(O)cc2)CC1	13.1µM	-	-	.	-	-
O=[N+]([O-])c1cccc(-c2noc(-c3cccs3)n2)c1	-	34	-	78	-	-
Cc1cc(C)c(S(=O)(=O)Nc2ccc(Cl)cn2)c(C)c1	10.4µM	-	-	-	-	-
